Measured values taken from the supplement of paper PMC3334620.
The full ranking holds about 33,000 sequences; the median of “E-score (-0.5 to 0.5)” is about -0.056, and the highest 2% start at about 0.38. The list comes from a sample in which the highest values are over-represented; it also holds similar and randomly drawn sequences.

Each sequence was assayed against Stb4 (UniProt P50104) (assay: PBM E-score (8-mer binding enrichment) (E-score (-0.5 to 0.5)); higher = stronger / more preferred TF binding). Conditions: protein concentration: 200 nM; construct: GST-DNA-binding domain.
UniProt P50104, sequence (P50104 whole entry, the tested form may be a part): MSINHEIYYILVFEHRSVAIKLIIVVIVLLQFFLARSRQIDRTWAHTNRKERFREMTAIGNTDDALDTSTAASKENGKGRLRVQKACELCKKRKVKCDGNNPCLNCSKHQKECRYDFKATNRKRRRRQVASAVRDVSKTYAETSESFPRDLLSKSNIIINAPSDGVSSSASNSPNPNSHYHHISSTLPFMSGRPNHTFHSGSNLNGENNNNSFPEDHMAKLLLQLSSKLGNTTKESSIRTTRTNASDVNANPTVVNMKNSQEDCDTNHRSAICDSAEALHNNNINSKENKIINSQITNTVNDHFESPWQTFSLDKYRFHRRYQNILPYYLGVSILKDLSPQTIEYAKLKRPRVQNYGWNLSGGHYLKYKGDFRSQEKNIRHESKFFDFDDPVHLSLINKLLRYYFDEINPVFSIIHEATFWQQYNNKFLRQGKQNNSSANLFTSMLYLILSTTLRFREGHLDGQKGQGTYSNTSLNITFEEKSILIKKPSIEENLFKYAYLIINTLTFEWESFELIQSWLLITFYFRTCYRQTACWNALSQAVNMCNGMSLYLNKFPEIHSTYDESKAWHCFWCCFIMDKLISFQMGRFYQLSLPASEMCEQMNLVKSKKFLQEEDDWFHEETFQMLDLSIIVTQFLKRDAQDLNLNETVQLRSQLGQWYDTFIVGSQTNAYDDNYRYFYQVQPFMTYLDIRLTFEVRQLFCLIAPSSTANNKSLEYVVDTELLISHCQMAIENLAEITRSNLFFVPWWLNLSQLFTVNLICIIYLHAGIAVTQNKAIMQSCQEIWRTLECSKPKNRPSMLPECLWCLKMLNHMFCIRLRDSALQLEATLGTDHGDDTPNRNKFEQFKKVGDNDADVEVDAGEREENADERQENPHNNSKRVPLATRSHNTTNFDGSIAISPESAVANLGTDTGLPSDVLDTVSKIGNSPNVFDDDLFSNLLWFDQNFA
Procedure: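 Universal 'all 10-mer' protein binding microarrays (Agilent AMADID 015681) probed with GST-tagged S. cerevisiae TFs (full-length or DBD) made by in vitro transcription/translation (PURExpress), about 100-200 nM. Bound TF was detected with fluorescent anti-GST. Each ungapped 8-mer (which stands for itself and its reverse complement) is scored by the PBM enrichment score (E-score), a modified Wilcoxon-Mann-Whitney statistic from -0.5 to +0.5, computed with the Universal PBM Analysis Suite. Scale: above 0.35 generally sequence-specific binding.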

Sequence | PBM E-score
CTACGGAA | 0.222
ATGATTTC | 0.0687
GACCTTAA | -0.145
CCGACCTA | 0.296
GCTGGCAC | -0.224
CACCGAAG | 0.228
CTTCCGAA | 0.479
CCCCGAAC | 0.338
CTTCCAAA | -0.174
CCATCACA | -0.197
GATCACCA | -0.056
GGACATAC | 0.0378
ATATGGCG | 0.0558
TCCCGAAA | 0.432
CAGCTAGC | -0.0222
GGAGTATA | 0.235
GGCGAACC | -0.0255
CTCCGATC | 0.229
AATACCCT | 0.0669
ACTCCGAC | 0.32
ACCTTCCG | 0.4
CCGAGACC | 0.431

Sequence | PBM E-score
GGAGGATA | -0.0736
GACCCGAA | 0.428
CATCCCGG | 0.342
CCTCCGGC | 0.295
AACGGAAG | 0.284
GACGGAGA | 0.187
GATCAGGA | -0.029
CACTTCCC | 0.0457
ATACCCGC | 0.328
GTGTGAAC | 0.0138
AACCGAGA | 0.407
GCAGCCGC | 0.154
AGTTCCAA | 0.012
ATGCAAAT | -0.115
CTATCCGA | 0.469
GATTCGAC | -0.233
ATATCCTC | -0.03
GCACTTAC | 0.0807
GTGTCGCA | -0.0287
GAGTACTC | -0.00922
TGACCCAA | -0.235
ATTTTCCA | -0.0573

Sequence | PBM E-score
GACCTGGA | -0.196
AACCGAGG | 0.355
CCGCTGAC | 0.0389
ACTCGGAA | 0.47
GCGAGGTA | -0.124
CTCCGAGC | 0.428
CGGAACTA | 0.449
GTGAAGAA | -0.139
ACCACTAA | -0.0511
ACGGGCCT | 0.0389
AGGAAACA | -0.0661
AACGGCTA | 0.16
ATTACCCG | 0.416
AGGTCCGA | 0.304
AATCGGAA | 0.425
ATAGCCGC | 0.236
AGTTAGAG | -0.174
GATCCCGA | 0.417
AACTTCTC | 0.0267
AATATCCC | 0.247
CCCTCTAA | -0.182
AGTCTAAC | -0.163

Sequence | PBM E-score
GGTCCCTA | -0.115
AGGACCCC | -0.0529
AGTTCGGG | 0.426
GGCCGAGA | 0.347
AACTTCGC | -0.041
ATCCGATC | 0.428
ACCCCGAA | 0.369
TTGCACAA | -0.231
GGGTCACA | -0.0305
GTCTCGGA | 0.442
AACGACGT | -0.166
AACAGTAG | -0.0759
AGAATAAA | -0.194
AACCTCGT | -0.062
ACGGGTCA | 0.0265
GATTCGTA | 0.0772
CGTATGGA | -0.0248
TCGGGTCA | 0.427
CGATTTGA | -0.0548
CCTCGGGA | 0.444
GCCTACCC | 0.0606
CGTAGTGA | -0.114

Sequence | PBM E-score
CACTCGAA | -0.267
CCTAACAA | -0.248
AGCTTCCG | 0.423
CTTCGGTC | 0.234
ACTCCCGG | 0.372
ACGTTTGC | -0.11
ACAGATCG | -0.0736
CTGGGAAA | -0.168
GGGCCCGA | 0.278
AGTCACTG | -0.274
CAGCCTGG | -0.203
ATGTTCGC | -0.118
CCATTCCG | 0.35
CCGAATTA | 0.363
GTTCGGGA | 0.453
AGTTTAAT | -0.111
GACTCGGC | 0.327
ATTTCCAA | 0.0026
GAATCGGA | 0.38
AAAAGAGC | -0.189
TAACTTCA | -0.143
ATAACGCA | -0.0729
